Parameters in all cases: scale not given: direction of the effect not stated beside the values
The target in assay [1] is Protein translocase subunit SecA (Escherichia coli (strain K12)) (UniProt P10408). Description: Assay to Identify E. coli SecA ATPase Inhibitors. In kind it is functional. The note with it: 30 µM.
The target of assay [2] is T1, Ubiquitin-activating enzyme e1, putative (Leishmania donovani (strain BPK282A1)) (UniProt E9BSI1).
T1 sequence (whole entry): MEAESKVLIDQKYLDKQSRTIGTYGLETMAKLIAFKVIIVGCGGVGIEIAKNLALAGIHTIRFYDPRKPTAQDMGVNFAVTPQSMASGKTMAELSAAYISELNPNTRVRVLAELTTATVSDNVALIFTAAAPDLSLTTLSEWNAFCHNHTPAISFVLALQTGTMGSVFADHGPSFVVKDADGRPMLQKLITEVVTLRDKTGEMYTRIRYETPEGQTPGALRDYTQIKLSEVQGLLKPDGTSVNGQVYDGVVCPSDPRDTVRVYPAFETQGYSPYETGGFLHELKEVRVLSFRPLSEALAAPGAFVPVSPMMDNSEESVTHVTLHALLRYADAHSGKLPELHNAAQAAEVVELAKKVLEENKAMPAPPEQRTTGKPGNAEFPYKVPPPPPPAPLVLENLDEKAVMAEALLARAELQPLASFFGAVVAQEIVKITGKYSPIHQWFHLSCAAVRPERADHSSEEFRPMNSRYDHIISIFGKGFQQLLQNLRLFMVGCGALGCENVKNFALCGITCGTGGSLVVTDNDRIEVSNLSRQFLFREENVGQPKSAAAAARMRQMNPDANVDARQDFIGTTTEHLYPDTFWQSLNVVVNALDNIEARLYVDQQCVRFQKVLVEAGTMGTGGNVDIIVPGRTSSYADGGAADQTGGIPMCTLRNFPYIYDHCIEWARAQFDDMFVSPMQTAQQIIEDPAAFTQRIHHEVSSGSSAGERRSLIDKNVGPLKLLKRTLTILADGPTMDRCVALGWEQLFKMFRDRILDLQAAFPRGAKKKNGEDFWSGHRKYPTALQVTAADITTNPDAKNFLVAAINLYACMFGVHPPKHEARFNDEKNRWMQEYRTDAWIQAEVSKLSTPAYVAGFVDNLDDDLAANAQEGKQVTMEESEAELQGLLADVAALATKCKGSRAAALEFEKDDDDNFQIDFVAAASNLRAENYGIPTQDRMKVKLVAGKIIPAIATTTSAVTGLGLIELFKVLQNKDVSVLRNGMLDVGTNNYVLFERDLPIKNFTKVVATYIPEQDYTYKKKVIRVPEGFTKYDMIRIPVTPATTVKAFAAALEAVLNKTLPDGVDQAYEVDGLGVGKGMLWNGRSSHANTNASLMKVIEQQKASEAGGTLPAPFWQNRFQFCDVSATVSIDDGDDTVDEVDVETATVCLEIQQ
The experiment in a line: Leishmania donovani Ubiquitin Activating Enzyme (LdE1). It counts as functional. The conditions noted are these: 30 µM.

For assay [3], the target named is AMP-activated protein kinase, AMPK (Homo sapiens) (UniProt P54646+O43741+P54619+Q9UGJ0+Q9Y478+Q13131+Q9UGI9). The experiment in a line: AMP-dependent Kinase enzyme assay. An in vitro enzyme assay that detects ADP turnover that is directly proportional to AMPK activity. This uses naive AMPK that is activated during the assay with MK-8722. The conditions noted are these: 30 µM. In kind it is functional.

For assay [4], the target named is Sialic acid-binding Ig-like lectin 9 (Homo sapiens) (UniProt Q9Y336). The experiment in a line: Hs-Siglec9 ALPHAscreen SOP 20170721. The note with it: 10 µM. Background: Bead proximity is the source of the signal in Alpha formats.
Chain of Sialic acid-binding Ig-like lectin 9 (Homo sapiens) (Q9Y336 whole entry): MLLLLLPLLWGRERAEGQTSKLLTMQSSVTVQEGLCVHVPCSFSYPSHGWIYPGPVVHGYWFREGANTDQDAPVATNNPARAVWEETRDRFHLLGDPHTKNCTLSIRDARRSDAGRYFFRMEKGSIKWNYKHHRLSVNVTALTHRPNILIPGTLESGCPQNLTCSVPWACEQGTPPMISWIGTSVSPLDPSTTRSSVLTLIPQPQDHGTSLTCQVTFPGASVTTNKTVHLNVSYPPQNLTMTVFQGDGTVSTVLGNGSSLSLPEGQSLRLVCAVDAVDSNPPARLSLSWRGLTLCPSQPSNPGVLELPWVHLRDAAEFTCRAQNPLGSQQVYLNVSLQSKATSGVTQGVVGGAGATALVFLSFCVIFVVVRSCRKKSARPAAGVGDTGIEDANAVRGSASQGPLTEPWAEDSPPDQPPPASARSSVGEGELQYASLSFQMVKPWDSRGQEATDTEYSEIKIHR
In a further assay the test system is Trypanosoma cruzi. Description: Trypanosoma cruzi phosphomannomutase and mannose-1-phosphate guanylyltransferase assay. In kind it is functional. The note with it: 10 µM.
For assay [5], the target named is T2, Arginase-2, mitochondrial (Homo sapiens) (UniProt P78540).
T2 sequence (whole entry): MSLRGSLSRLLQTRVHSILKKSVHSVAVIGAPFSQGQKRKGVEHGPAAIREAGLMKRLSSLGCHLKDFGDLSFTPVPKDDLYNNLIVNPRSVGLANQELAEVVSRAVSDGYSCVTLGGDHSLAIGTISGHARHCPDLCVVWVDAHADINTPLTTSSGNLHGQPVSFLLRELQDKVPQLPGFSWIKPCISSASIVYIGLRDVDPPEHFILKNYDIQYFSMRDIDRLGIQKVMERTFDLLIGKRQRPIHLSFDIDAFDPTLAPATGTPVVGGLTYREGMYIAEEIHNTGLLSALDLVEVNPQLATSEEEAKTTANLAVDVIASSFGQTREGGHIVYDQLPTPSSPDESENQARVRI
Description: in vitro enzyme assay to detect the production of urea directly proportional to the activity of Arginase II. Further: in the data most compounds retested in dose-response had high values. It counts as functional. The conditions noted are these: 33.3 µM.

The target in assay [6] is T3, Proteasome subunit beta (Trypanosoma cruzi) (UniProt O96673).
T3 sequence (whole entry): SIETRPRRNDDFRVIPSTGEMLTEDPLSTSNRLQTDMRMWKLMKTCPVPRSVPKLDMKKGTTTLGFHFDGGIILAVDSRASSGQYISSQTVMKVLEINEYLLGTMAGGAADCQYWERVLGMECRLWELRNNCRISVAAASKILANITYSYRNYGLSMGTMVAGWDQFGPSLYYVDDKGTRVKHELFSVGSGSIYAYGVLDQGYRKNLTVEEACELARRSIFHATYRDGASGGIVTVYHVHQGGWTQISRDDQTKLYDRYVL
The experiment in a line: Trypanosoma cruzi proteasome chymotrypsin-like activity (TcProtChymo) assay. Further: in the data most compounds retested in dose-response had high values. It counts as functional. The note with it: 9.37 µM.

The species entered for the next assay is Homo sapiens. The experiment in a line: To identify inhibition of the IFN signalling (Jak-Stat) pathway via expression of an eGFP reporter gene under the control of an IFN-stimulated response element (ISRE) containing MxA promoter. In kind it is functional. The conditions noted are these: 30 µM. A general note: Reporter assays use an easily measured gene product as a stand-in for the process of interest.

Assay [7] concerns the target T4, Tyrosyl-tRNA synthetase, putative (Trypanosoma cruzi (strain CL Brener)) (UniProt Q4DSP6).
T4 sequence (whole entry): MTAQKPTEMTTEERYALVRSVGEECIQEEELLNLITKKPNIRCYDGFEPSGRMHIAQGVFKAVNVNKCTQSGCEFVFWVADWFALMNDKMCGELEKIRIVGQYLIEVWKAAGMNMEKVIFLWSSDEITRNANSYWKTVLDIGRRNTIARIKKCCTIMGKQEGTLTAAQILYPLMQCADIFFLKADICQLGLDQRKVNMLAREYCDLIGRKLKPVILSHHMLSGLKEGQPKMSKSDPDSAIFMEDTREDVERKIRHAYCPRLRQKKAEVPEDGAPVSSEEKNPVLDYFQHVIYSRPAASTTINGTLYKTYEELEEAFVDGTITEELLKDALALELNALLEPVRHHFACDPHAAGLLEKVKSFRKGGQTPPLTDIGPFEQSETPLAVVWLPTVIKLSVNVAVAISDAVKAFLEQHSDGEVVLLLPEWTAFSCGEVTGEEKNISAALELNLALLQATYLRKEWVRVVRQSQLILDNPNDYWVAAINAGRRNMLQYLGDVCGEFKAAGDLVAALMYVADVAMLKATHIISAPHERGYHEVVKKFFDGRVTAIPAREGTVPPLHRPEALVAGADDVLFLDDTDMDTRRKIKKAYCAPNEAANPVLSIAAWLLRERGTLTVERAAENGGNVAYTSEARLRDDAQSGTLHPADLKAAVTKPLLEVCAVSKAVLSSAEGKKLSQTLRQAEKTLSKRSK
Description: Trypanosoma cruzi tyrosyl tRNA synthetase (TcYRS) _High Tyrosine SOP. Further: in the data most compounds retested in dose-response had high values. In kind it is functional. The conditions noted are these: 30 µM.

The target of assay [8] is T4, Tyrosyl-tRNA synthetase, putative (Trypanosoma cruzi (strain CL Brener)). Description: Trypanosoma cruzi tyrosyl tRNA synthetase (TcYRS) SOP. It counts as functional. The conditions noted are these: 30 µM.
Assay [9] concerns the target Chromo domain-containing protein 1 (Saccharomyces cerevisiae (strain ATCC 204508 / S288c) (Baker's yeast)) (UniProt P32657). The experiment in a line: ScCHD-1 Enzyme Inhibition Assay. Further: in the data most compounds retested in dose-response had high values. It counts as functional. The conditions noted are these: 30 µM.

For some of these results: Measured potencies and affinities stand elsewhere.

Chain of Chromo domain-containing protein 1 (Saccharomyces cerevisiae (strain ATCC 204508 / S288c) (Baker's yeast)) (P32657 whole entry, the tested form may be a part): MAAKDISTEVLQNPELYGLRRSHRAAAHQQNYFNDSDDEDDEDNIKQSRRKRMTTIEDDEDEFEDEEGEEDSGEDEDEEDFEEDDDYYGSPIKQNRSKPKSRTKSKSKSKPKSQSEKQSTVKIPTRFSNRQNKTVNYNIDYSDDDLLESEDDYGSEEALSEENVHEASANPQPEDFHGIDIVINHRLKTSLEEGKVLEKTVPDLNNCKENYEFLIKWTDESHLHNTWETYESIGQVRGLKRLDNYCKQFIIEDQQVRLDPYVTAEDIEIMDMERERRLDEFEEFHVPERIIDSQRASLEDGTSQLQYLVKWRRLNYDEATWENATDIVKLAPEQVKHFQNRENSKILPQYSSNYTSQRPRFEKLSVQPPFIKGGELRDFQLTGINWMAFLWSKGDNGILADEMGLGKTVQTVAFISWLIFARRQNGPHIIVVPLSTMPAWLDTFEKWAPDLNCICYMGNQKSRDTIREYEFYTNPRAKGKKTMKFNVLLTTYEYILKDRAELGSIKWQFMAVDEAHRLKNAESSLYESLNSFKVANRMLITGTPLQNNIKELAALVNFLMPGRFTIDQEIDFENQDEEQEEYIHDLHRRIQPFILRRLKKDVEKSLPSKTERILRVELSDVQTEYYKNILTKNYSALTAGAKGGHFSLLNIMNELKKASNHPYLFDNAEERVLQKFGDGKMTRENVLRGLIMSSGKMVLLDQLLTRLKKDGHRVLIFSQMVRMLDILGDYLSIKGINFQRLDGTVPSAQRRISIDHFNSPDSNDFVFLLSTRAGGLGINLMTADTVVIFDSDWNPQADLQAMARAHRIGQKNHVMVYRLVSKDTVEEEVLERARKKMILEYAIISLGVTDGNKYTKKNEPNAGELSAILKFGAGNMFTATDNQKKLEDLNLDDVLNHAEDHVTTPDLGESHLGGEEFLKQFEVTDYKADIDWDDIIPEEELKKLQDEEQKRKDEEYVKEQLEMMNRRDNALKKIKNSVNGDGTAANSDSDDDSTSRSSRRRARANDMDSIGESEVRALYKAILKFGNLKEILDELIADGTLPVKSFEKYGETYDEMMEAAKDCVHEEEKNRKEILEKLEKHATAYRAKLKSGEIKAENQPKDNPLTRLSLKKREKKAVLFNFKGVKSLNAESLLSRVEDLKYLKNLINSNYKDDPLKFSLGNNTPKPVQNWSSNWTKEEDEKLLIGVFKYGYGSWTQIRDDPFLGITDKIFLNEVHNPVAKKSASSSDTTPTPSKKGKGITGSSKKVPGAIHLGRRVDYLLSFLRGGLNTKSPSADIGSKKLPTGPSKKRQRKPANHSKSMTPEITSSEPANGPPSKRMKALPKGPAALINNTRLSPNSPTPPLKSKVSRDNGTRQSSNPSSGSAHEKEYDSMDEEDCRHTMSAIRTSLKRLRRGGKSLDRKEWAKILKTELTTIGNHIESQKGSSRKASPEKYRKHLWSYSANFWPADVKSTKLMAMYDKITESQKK
Chain of Protein translocase subunit SecA (Escherichia coli (strain K12)) (P10408 whole entry): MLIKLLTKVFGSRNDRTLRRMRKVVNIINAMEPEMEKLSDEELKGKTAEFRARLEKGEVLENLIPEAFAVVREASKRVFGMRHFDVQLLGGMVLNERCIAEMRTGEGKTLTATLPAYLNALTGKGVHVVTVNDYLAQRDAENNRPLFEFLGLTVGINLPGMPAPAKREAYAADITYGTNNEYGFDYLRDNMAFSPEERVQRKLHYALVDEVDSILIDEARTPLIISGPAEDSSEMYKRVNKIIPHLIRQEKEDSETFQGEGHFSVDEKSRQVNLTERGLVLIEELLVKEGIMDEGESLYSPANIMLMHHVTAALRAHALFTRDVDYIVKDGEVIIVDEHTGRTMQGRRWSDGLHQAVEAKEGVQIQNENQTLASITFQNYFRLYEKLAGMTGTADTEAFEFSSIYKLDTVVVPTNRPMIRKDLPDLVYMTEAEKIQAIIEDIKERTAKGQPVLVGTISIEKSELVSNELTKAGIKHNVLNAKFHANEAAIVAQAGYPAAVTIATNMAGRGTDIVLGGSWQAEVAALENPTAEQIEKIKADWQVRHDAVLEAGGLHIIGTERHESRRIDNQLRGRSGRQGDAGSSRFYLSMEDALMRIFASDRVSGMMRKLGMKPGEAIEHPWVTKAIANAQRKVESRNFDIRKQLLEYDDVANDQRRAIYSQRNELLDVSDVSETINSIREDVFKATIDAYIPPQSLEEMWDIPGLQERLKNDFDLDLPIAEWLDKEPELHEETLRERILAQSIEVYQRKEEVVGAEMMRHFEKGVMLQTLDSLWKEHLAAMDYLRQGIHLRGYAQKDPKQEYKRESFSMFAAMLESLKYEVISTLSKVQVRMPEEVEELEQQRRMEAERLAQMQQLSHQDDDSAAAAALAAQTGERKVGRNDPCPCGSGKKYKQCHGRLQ

Turning to `CC(c1ccc(F)c(F)c1)N1CCN(Cc2nccn2C)CC1` (stereo not drawn), the Percent Effect is 0.457% in assay [1]; 20.8% in assay [2]; -8.62% in assay [3]; 5.23% in assay [4]; -7.68% in the assay on Trypanosoma cruzi; 5.69% in [5]. Further, the Percent Effect is 8.62% in assay [6]; 40.9% in the assay filed under Homo sapiens; -5.83% in [7]; -2.44% in assay [8]; -9.27% in [9].

On to `CC(C)(C)c1ccn(C2(C(=O)O)CCN(c3nccc(N)n3)CC2)n1`, for which the Percent Effect in assay [1] was -4.48%; in assay [2], -6.94%; in [3], 0.972%; in assay [4], 0.435%; in the assay with Trypanosoma cruzi, -2.23%; in assay [5], -0.442%. For the same molecule, the Percent Effect was 10.7% in [6]; 0.112% in the assay filed under Homo sapiens; 3.16% in [7]; -5.13% in assay [8]; 6.06% in assay [9].

With `O=C(CCNC(=O)c1ccccc1)Nc1ccncc1`, the Percent Effect in assay [1] is 1.26%; in assay [2], 10.5%; in assay [3], 6.49%; in assay [4] it was -0.508%; in the assay on Trypanosoma cruzi, -4.58%; in assay [5] it was -8.28%. Moreover, the Percent Effect in assay [6] was 13.5%; in the assay filed under Homo sapiens, 3.87%; in [7] it was 2.13%; in [8], 10.4%; in assay [9], -2.65%.

Turning to `CCC(=O)N1CCC(c2nnc(Cn3cncn3)n2C2CC2)CC1`, the Percent Effect in assay [1] is -0.998%; in assay [2], 15.3%; in assay [3] it was -1.98%; in assay [4], 12.9%; with Trypanosoma cruzi, 5.34%; in assay [5] it was 16.3%. Also, the Percent Effect is 17.7% in [6]; 0.244% in the assay filed under Homo sapiens; -1.05% in [7]; 15.4% in [8]; -3.53% in assay [9].

Regarding `CN1CCN(Cc2cccnc2)C2(CCN(c3ncc(F)cn3)C2)C1=O` (stereo not drawn), the Percent Effect is -4.27% in assay [1]; 5.2% in [2]; 2.79% in [3]; 8.1% in assay [4]; -0.885% in the assay on Trypanosoma cruzi; -13.8% in assay [5]. Besides, the Percent Effect was 2.33% in assay [6]; -4.32% in the assay listed under Homo sapiens; 4.3% in [7]; 8.64% in assay [8]; -0.489% in assay [9].

As to `CS(=O)(=O)c1ccc(OCCNCc2ccc(F)cc2F)cc1`, the Percent Effect is -5.74% in assay [1]; 8.22% in [2]; 1.54% in assay [3]; 2.33% in [4]; 4.37% with Trypanosoma cruzi; -7.19% in assay [5]. The Percent Effect is 9.85% in assay [6]; 6.01% in the assay filed under Homo sapiens; 8.33% in assay [7]; 13.6% in assay [8]; -1.49% in [9].

On to `CSCc1cccc(S(=O)(=O)NCCCO)c1`, for which the Percent Effect in assay [1] is -4.83%; in assay [2], 5.2%; in [3], 5.07%; in [4], 1.97%; in the assay with Trypanosoma cruzi it was -0.0983%; in assay [5], -20.7%. Moreover, the Percent Effect was 3.33% in assay [6]; -20.6% in the assay filed under Homo sapiens; 5.38% in assay [7]; 11.1% in assay [8]; -2.83% in assay [9].

With `Cc1nccc(CN2CCC(c3nnsc3S(C)(=O)=O)CC2)n1`, the Percent Effect in assay [1] was -3.04%; in assay [2] it was 6.76%; in assay [3], 5.68%; in [4] it was 4.24%; in the assay with Trypanosoma cruzi, -3.75%; in assay [5], -1.16%. In addition, the Percent Effect in assay [6] was 8.89%; in the assay listed under Homo sapiens it was 16.8%; in assay [7] it was 3.23%; in assay [8], 11.7%; in assay [9] it was -12%.

(Values after ChEMBL document CHEMBL3988442, “University of Dundee, Small-Polar-MMV Screening Library” (2021).)
